Experimental data from PubChem BioAssay (NCATS).
Values without a mark were called inactive. Calls come from the whole dose curve; as a rule, active = well fitted curve in the direction sought with a large enough effect; inconclusive = small, poorly fitted or top-dose-only effect, or another doubt; inactive = no such curve, though single readings can be large or run the other way.

Test: Cellular Toxicity (caspase-3) BJ (AID 658);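 note: cells exposed to compound for 16 hours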
Details: BJ fibroblasts, luminescence, normalized: DMSO 0%, staurosporine 100%; series mostly up to 91.7 µM; caspase-3 activation: at the top concentration
Outline: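 Readout: Caspase-Glo 3/7 luminescence increase in BJ cells after 16 hr treatment at 37 °C. Staurosporine and tamoxifen served as positive controls; AC50 values came from Hill modelling of data normalized to DMSO and 10 uM staurosporine.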

SMILES	caspase-3 activation [%]
Nc1ccccc1S(=O)(=O)O	1.17
c1ccsc1	0.342
FC(F)(F)c1ccccc1Cl	0.717
O=C1NC(=O)c2cc([N+](=O)[O-])ccc21	-0.142
Cc1c(C(=O)O)cccc1[N+](=O)[O-]	0.725
C[C@@H]1O[C@@H](O[C@@H]2[C@@H](O)[C@H](OCCc3ccc(O)c(O)c3)O[C@H](CO[C@@H]3O[C@H](CO)[C@@H](O)[C@H](O)[C@H]3O)[C@H]2OC(=O)/C=C/c2ccc(O)c(O)c2)[C@H](O)[C@H](O)[C@H]1O	-2.48
O=Cc1ccc(C(=O)O)cc1	-0.143
NC(=O)CCCCC(N)=O	-0.618
CCc1ccccc1	-3.67
CCNc1ccccc1	0.769
C=Cc1ccc(C=C)cc1	0.334
Cc1ccccc1C(N)=O	0.187
CCCCC(=O)N(C)C	0.834
CC#N	1.21
CC(=O)CCc1ccccc1	1.16
C=C(C)C1CC=C(C)C(OC(C)=O)C1 (stereo not given)	0.294
Nc1cccc2c(=O)[nH][nH]c(=O)c12	-1.49
CC(=O)c1cc(C)oc1C	-1.42
C=CCOC(=O)COCCC(C)C	-0.276
C=CCOC(=O)CCCCCCCC	0.241

SMILES	caspase-3 activation [%]
NC(=S)NNC(N)=S	1.31
CSCCC=O	0.544
CCC(C)O (stereo not given)	-0.434
CCCC(C)CO (stereo not given)	1.73
CCC(=O)/C=C/C1C(C)=CCCC1(C)C (stereo not given)	-0.504
C=CCCCCCC	-1.78
CC(C)=CCl	-0.119
Nc1ccc([N+](=O)[O-])c(N)c1	1.17
CC(=O)Nc1ccccc1C	2.44
CCCCCCCCN	1.04
CC(CCl)OC(C)CCl (stereo not given)	-0.159
O=[N+]([O-])c1ccccc1CCO	-2.09
Cc1cc(C)cc(O)c1	-0.0689
Cc1ccc(C#N)cc1	-0.248
[O-]/[N+](=N\O)c1ccccc1	-0.0255
CC(=O)Nc1cccc(N)c1	0.888
CCCCC(CC)CO (stereo not given)	-1.07
CC(=O)c1ccccc1[N+](=O)[O-]	0.739
Nc1cc(Cl)c([N+](=O)[O-])cc1O	-0.624
O=C(O[C@@H](C(=O)O)[C@@H](OC(=O)c1ccccc1)C(=O)O)c1ccccc1	0.272

Test: Cellular Toxicity (caspase-3) MRC-5 (AID 659);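 note: cells exposed to compound for 16 h at 37 °C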
Details: MRC-5 cells, luminescence, normalized: DMSO 0%, 10 µM staurosporine 100%; series mostly up to 91.7 µM; caspase-3 activation: at the top concentration
Outline: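 Concentration-dependent caspase 3/7 activation is measured in human normal lung fibroblasts (MRC-5) following 16-hour treatment. AC50 values come from standard Hill-equation modeling of luminescence normalized to DMSO and 10 uM staurosporine.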

SMILES	caspase-3 activation [%]
Nc1ccccc1S(=O)(=O)O	-0.184
c1ccsc1	0.135
FC(F)(F)c1ccccc1Cl	0.256
O=C1NC(=O)c2cc([N+](=O)[O-])ccc21	-1.87
Cc1c(C(=O)O)cccc1[N+](=O)[O-]	0.67
C[C@@H]1O[C@@H](O[C@@H]2[C@@H](O)[C@H](OCCc3ccc(O)c(O)c3)O[C@H](CO[C@@H]3O[C@H](CO)[C@@H](O)[C@H](O)[C@H]3O)[C@H]2OC(=O)/C=C/c2ccc(O)c(O)c2)[C@H](O)[C@H](O)[C@H]1O	-1.48
O=Cc1ccc(C(=O)O)cc1	1.05
NC(=O)CCCCC(N)=O	-1.19
CCc1ccccc1	-1.02
CCNc1ccccc1	1.58
C=Cc1ccc(C=C)cc1	0.0168
Cc1ccccc1C(N)=O	2.56
CCCCC(=O)N(C)C	1.6
CC#N	-1.3
CC(=O)CCc1ccccc1	0.869
C=C(C)C1CC=C(C)C(OC(C)=O)C1 (stereo not given)	-0.13
Nc1cccc2c(=O)[nH][nH]c(=O)c12	0.494
CC(=O)c1cc(C)oc1C	0.0391
C=CCOC(=O)COCCC(C)C	1.52
C=CCOC(=O)CCCCCCCC	-1.16

SMILES	caspase-3 activation [%]
NC(=S)NNC(N)=S	1.63
CSCCC=O	0.414
CCC(C)O (stereo not given)	-0.571
CCCC(C)CO (stereo not given)	1.99
CCC(=O)/C=C/C1C(C)=CCCC1(C)C (stereo not given)	0.0281
C=CCCCCCC	-1.09
CC(C)=CCl	0.671
Nc1ccc([N+](=O)[O-])c(N)c1	1.17
CC(=O)Nc1ccccc1C	2.56
CCCCCCCCN	0.472
CC(CCl)OC(C)CCl (stereo not given)	-2.24
O=[N+]([O-])c1ccccc1CCO	0.393
Cc1cc(C)cc(O)c1	1.01
Cc1ccc(C#N)cc1	-1.46
[O-]/[N+](=N\O)c1ccccc1	-4.19
CC(=O)Nc1cccc(N)c1	1.48
CCCCC(CC)CO (stereo not given)	0.0385
CC(=O)c1ccccc1[N+](=O)[O-]	2.69
Nc1cc(Cl)c([N+](=O)[O-])cc1O	4.45
O=C(O[C@@H](C(=O)O)[C@@H](OC(=O)c1ccccc1)C(=O)O)c1ccccc1	-1.86
